From ChEMBL document CHEMBL4513216, “Probing the Open Global Health Chemical Diversity Library for Multistage-Active Starting Points for Next-Generation Antimalarials” (ACS Infect Dis, 2020) come the findings set out here.

The whole screen tested about 69,000 compounds, of which about 8,600 (12%) showed an effect of 50% or more. Many of the other results were omitted from the sample, so strong results are more common in it than they were.

The subject of the assay is Plasmodium berghei. In words: Screen against P. berghei liver stage (PbLuc), transformed with Luciferase, at 10uM. As to conditions: tested at 10 uM. The class given is functional, HepG2.
With `O=C(c1cccs1)N1CCC(n2nc(-c3ccco3)ccc2=O)CC1`, the INHIBITION is 50.6%.

As to `Cc1nc(S(=O)(=O)N2CCCCc3ccccc32)cn1C`, the INHIBITION is on record as -49.3%.

As to `CCOc1ncnc2c1CCN(C(=O)CN(C)C)CC2`, the INHIBITION came to 42.3%.

Turning to `O=C1CC(C(=O)NCc2ccccc2Oc2ccccc2F)CCN1` (stereo not given), the INHIBITION worked out at 8.38%.

Take `CC(c1nc(-c2ccccc2)no1)N1CC(n2cccn2)C1` (stereo not given): the INHIBITION came to -66.5%.

Consider `C[C@@H]1CN(C2CCN(Cc3cnc(-c4cccs4)nc3)CC2)C[C@H](C)O1`, for which the INHIBITION is reported as 63.7%.

On to `N#Cc1ccccc1N1CCCN(C(=O)NCc2cc[nH]n2)CC1`, for which the INHIBITION is reported as 10%.

Turning to `CN(Cc1ccccc1)CC(O)Cn1cnc2sccc2c1=O` (stereo not given), the INHIBITION was 10.675%.

Consider `Cc1c(C(=O)N2CCC3(CCCNC3=O)C2)sc2nc[nH]c(=O)c12` (stereo not given), for which the INHIBITION stood at 12.9%.

With `Cn1cccc1CN1CCC2(CC1)CN(c1ccccc1)C(=O)CO2`, the INHIBITION stood at -19.5%.

On to `FC1(F)CCN(Cc2cccnc2)CC12CCN(c1cnccn1)C2` (stereo not given), for which the INHIBITION is reported as -20.1%.

As for `COCCCN1Cc2cccc(NC(=O)c3ccccc3Cl)c2C1`, the INHIBITION was 50%.

Regarding `Clc1ccc(N2CCC(OCC3CCCCO3)CC2)nc1` (stereo not given), the INHIBITION was 34.5%.

For the compound `O=C(CC1CC1)N1CCN(Cc2ccncc2)c2ncccc2C1`, the INHIBITION was -45.8%.

On to `O=C1NCCN1C(CNS(=O)(=O)C1CC1)Cc1cccc(F)c1` (stereo not given), for which the INHIBITION was 20.1%.

`Cc1nnc(CN(C)CC(=O)NC(C)(C)c2ccc(F)cc2)n1C`: the INHIBITION stood at 10.1%.

`O=C(NC1CCN(c2ncccn2)CC1)c1sccc1C1CC1`: the INHIBITION was found to be 39.7%.

Regarding `Cn1cc(C(=O)Nc2ccnc(Oc3ccccc3)c2)ccc1=O`, the INHIBITION worked out at 16.8%.

For the compound `CCn1nc2c(cc1=O)CN(Cc1nc(C)c3ccccc3n1)CC2`, the INHIBITION is reported as -3.72%.

For the compound `CCC(O)CN1CCN(C(=O)CCc2c(C)noc2Cl)CC1` (stereo not given), the INHIBITION was 25.1%.

Take `COCCn1ccnc1C1CCCN(C(=O)c2cc(F)cc(F)c2)C1` (stereo not given): the INHIBITION was determined as 40.2%.

Take `Cc1ccc(C(=O)NCCCN(C)S(C)(=O)=O)c(=O)[nH]1`: the INHIBITION is recorded as 40.4%.

Regarding `COc1ccc(C(C)=O)cc1CN1CCn2cccc2C1C` (stereo not given), the INHIBITION is given as 58.5%.

On to `COCCN1C(=O)C2(CCC(C(=O)Nc3ccc(C)cc3)CC2)N=C1C` (stereo not given), for which the INHIBITION was 31.4%.

On to `c1cnc(NCc2cncc3c2CCN(Cc2cccs2)C3)nc1`, for which the INHIBITION is -38.7%.

For the compound `CC(=O)N1CC(C)CN(C(=O)c2cnccn2)c2ccccc21` (stereo not given), the INHIBITION stood at 60.7%.

Regarding `COc1ncc(-c2nccn2C(C)CCn2cccn2)cn1` (stereo not given), the INHIBITION is given as 66.9%.

For the compound `COc1ncc(CN2CCOC(C)(C(=O)N3CCOCC3)C2)cn1` (stereo not given), the INHIBITION is recorded as 41.2%.

Take `Nc1nc(SCc2ccc3c(c2)OCO3)ns1`: the INHIBITION amounted to -14.2%.

`Cc1cc(N(C)CCOc2ccccc2F)nc(N)n1`: the INHIBITION worked out at 65.7%.

With `CCn1nc(C)c(CN2CCCC(c3ccc(C(=O)O)cc3)C2)c1C` (stereo not given), the INHIBITION was found to be 62.4%.

As to `CN(C)C(=O)CCNC(=O)NCc1ccc(Br)cc1Cl`, the INHIBITION is recorded as 47.6%.

Consider `CN(C)Cc1cccc(-c2cccnc2C(=O)NCC2CC2)c1`, for which the INHIBITION is on record as 18.4%.

In the case of `FC(F)(F)c1ccc(-c2cnc(C3CCCN3)cn2)cc1` (stereo not given), the INHIBITION is 34.675%.

`c1cc2occc2c(N2CCCC(c3nncn3C3CC3)C2)n1` (stereo not given): the INHIBITION is reported as 57.5%.

As to `O=C1CCN(Cc2cnc3c(-c4ccccc4)cnn3c2)CCN1`, the INHIBITION is given as 29.2%.

Take `COCCCNC(=O)c1cc(-c2cnc(N3CCOCC3)nc2)cn1C`: the INHIBITION is reported as 38.1%.

With `Cc1ccc(C2CSCCN2C(=O)c2cnsn2)o1` (stereo not given), the INHIBITION was 8.46%.

Take `Cc1nc(C2(O)CCCNCC2)sc1CCOc1ccc(F)c(F)c1` (stereo not given): the INHIBITION is reported as 46%.

On to `COc1ccccc1C1Cn2c(C)cnc2CN1Cc1c[nH]nc1C` (stereo not given), for which the INHIBITION is reported as -14.2%.

Turning to `Cc1ccccc1C(C#N)NC(=O)CCCOc1cccnc1` (stereo not given), the INHIBITION is recorded as 31.2%.

Regarding `CC[C@H](C)[C@H](N)C(=O)Nc1nc(-c2cnc(N(C)CCO)nc2)cs1`, the INHIBITION amounted to -37.5%.

With `COc1ccccc1C1(CNCc2ccc([S+](C)[O-])cc2)CC1` (stereo not given), the INHIBITION is 1.41%.

In the case of `Cc1ccc(C(CNCc2cccnc2)N2CCOCC2)s1` (stereo not given), the INHIBITION is listed as 42.3%.

Turning to `Cn1c(CN2CCOC(CCc3ccncn3)C2)nc2ccccc21` (stereo not given), the INHIBITION was determined as 38.8%.

`CC(C)(CNc1cccc(Cl)c1)NC(=O)C1CCCN(CC(N)=O)C1` (stereo not given): the INHIBITION was determined as 69.9%.

For the compound `COc1ccc(NC(=O)N2CCC(c3nnc[nH]3)CC2)cc1C`, the INHIBITION worked out at 37.6%.

As for `O=C(c1ccccc1F)N1CCOC(c2nc(-c3ncccn3)no2)C1` (stereo not given), the INHIBITION is on record as 18.9%.

In the case of `O=C(Cc1ccccc1Cl)Nc1cnn(C2CCOC2)c1` (stereo not given), the INHIBITION was 51.8%.

Take `CCN(CC)C(C(=O)Nc1ccc2c(c1)CCC(=O)N2)c1ccccc1` (stereo not given): the INHIBITION is listed as 56.8%.

For `COC(=O)c1cccn1C1CCN(CC(=O)NC2CCCCC2)CC1`, the INHIBITION was determined as 43.7%.

On to `CCN1C(=O)CCCC12CCCN(C(=O)c1cc(C)oc1C)C2` (stereo not given), for which the INHIBITION worked out at -17.1%.

For `Cc1cc(N2CCCC(O)(CN(C)C(=O)CCN)C2)c2cnccc2n1` (stereo not given), the INHIBITION is recorded as -6.88%.

Take `CN1CCN(c2ccc3ccc(C(=O)N4CCCCO4)cn23)CC1`: the INHIBITION came to -12.4%.

Take `Cc1ccc(NCc2nc3n(n2)CCCCC3)c(C)c1`: the INHIBITION is given as 2.69%.

Regarding `CC(C)SCc1cccc(NC(=O)NC(C)c2nc[nH]n2)c1` (stereo not given), the INHIBITION was determined as 5.33%.

As to `O=C(c1ccnnc1)N1CCn2cc(CN3CCCCC3)nc2C1`, the INHIBITION is 41.6%.

Regarding `CC(=O)N(Cc1ncc(C)o1)C1CCN(Cc2ccc(F)c(F)c2)C1` (stereo not given), the INHIBITION is on record as 68.9%.

In the case of `CC(=O)Nc1nc(C)c(S(=O)(=O)NCCc2cccnc2)s1`, the INHIBITION was 13%.

Consider `CN1CCCC(CCC(=O)N2CCc3onc(C(=O)N(C)C)c3C2)C1` (stereo not given), for which the INHIBITION came to 12%.

As to `CN(C)CCCN(Cc1ccco1)Cc1ccnn1C1CCCCO1` (stereo not given), the INHIBITION was -0.232%.

Turning to `NCc1cnc(Nc2ccccc2)nc1`, the INHIBITION is on record as 23.1%.

`Cc1cc(C)n(CC2CCCN2C(=O)c2ccc3ccccc3n2)n1` (stereo not given): the INHIBITION is listed as 21%.

With `CCCc1cc(C(=O)N(C)Cc2ccc(OC)c3ncccc23)n(C)n1`, the INHIBITION is reported as 67.9%.

Turning to `Cc1ccccc1C(=O)Nc1cnn(CCN2CCOCC2)c1`, the INHIBITION is on record as -21.3%.

`CS(=O)(=O)NCCN1CCCC1c1noc(C2CC2)n1` (stereo not given): the INHIBITION is given as 0.914%.

For `CN(C)C(=O)N1CCC(c2nc3ccc(-c4ccccc4)cn3n2)CC1`, the INHIBITION was 65.3%.

`N#CCCN(Cc1ccccn1)Cn1cc(Cl)cn1`: the INHIBITION is 46.4%.

On to `COc1cc(CN2CCC(COCc3ccccc3)CC2)cc(OC)c1`, for which the INHIBITION was determined as 33.7%.

Take `CN(C)C(=O)CCS(=O)(=O)Cc1cc(Cl)c2c(c1)OCO2`: the INHIBITION stood at 44.3%.
